These results are taken from publication PMC7862700, “An all-to-all approach to the identification of sequence-specific readers for epigenetic DNA modifications on cytosine”.

Holding throughout (experiment): DAPPL (digital affinity profiling via proximity ligation, sequencing); 10 mM Tris-HCl pH 7.5, 50 mM NaCl, 1 mM DTT, 4% glycerol, room temperature, 30 min; GST-TFs on glutathione beads, 16-mer random dsDNA library, 0.1% formaldehyde crosslink after washing; high values mean tight binding
Settings in all cases: protein: recombinant; tags: N-terminal GST; dsDNA, one strand shown

One assay has as its target T1, FLI1 (Homo sapiens, UniProt Q01543 1-452).
T1 sequence: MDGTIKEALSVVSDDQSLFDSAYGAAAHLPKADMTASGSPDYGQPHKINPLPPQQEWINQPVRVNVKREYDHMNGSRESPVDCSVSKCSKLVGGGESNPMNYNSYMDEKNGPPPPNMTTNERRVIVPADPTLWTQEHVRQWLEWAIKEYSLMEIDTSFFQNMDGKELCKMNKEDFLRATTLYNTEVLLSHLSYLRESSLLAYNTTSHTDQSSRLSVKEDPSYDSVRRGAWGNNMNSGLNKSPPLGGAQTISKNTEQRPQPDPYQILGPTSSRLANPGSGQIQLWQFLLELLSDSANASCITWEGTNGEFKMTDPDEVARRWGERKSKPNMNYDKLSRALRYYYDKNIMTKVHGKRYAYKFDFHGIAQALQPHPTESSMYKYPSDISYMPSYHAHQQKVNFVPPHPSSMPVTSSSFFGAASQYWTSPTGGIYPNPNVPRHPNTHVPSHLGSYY
The method, boiled down: (§1)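 Each value of binding signal is a hexamer's read frequency for a factor divided by the same hexamer's frequency in the tag-only sample. Barcoded, bead-captured GST fusions of human transcription factors made in yeast were pooled with that sample and incubated with 200 nmole of a random double-stranded 16-mer DNA library in Tris/NaCl/DTT/glycerol buffer at room temperature for 30 min. Washing, 0.1% formaldehyde crosslinking, proximity ligation, PCR and Illumina NextSeq500 sequencing followed.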

Another assay has as its target T2, ELK1 (Homo sapiens, UniProt P19419 1-428).
T2 sequence: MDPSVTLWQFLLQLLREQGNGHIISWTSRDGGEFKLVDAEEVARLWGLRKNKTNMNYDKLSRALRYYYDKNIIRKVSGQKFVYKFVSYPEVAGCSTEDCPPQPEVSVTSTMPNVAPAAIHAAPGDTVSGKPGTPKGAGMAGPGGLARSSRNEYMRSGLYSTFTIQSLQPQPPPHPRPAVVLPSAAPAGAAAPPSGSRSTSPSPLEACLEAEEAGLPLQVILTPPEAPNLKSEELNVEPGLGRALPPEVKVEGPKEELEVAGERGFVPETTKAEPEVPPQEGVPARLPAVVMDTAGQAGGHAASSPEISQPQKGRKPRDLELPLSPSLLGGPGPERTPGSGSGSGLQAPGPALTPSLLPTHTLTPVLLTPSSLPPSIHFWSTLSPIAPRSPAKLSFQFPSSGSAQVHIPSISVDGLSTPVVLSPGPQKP
A digest of the protocol: as §1

In another assay the target is T3, ERG (Homo sapiens, UniProt P11308 1-479).
T3 sequence: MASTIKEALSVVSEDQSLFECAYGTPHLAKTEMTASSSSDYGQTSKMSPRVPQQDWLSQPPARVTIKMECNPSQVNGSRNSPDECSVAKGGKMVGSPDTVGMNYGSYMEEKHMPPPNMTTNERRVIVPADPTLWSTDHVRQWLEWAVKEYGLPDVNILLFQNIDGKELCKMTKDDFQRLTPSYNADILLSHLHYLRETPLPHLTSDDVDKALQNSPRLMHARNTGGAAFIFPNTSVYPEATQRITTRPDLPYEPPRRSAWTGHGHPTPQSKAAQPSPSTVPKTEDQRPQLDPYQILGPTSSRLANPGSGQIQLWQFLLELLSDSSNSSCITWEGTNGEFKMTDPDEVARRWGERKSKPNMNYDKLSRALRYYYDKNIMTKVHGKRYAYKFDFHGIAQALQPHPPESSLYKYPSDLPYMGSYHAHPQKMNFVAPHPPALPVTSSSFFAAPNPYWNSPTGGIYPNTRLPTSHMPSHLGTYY
The method, boiled down: as §1

Another assay addresses ELF1 (Homo sapiens, UniProt P32519 1-619). The method, boiled down:
as §1

A further assay concerns the target SPI1 (Homo sapiens, UniProt P17947 1-270). The method, boiled down: as §1
In the next assay the target is SPIB (Homo sapiens, UniProt Q01892 1-262). The method, boiled down:
as §1

The target in a further assay is T4, ELK3 (Homo sapiens, UniProt P41970 1-407).
T4 sequence: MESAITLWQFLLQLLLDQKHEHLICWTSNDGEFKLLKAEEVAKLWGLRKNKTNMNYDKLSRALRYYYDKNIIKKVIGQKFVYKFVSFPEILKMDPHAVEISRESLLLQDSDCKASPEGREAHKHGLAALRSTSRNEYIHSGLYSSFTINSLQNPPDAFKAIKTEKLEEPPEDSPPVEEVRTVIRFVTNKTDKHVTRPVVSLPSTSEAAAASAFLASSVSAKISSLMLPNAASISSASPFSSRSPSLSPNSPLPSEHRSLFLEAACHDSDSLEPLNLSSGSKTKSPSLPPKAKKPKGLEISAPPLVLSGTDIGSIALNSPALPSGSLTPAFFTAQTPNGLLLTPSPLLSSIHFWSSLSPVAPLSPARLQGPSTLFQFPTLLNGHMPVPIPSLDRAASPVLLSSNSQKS
The method, boiled down: as §1

A further assay has as its target T5, SPIC (Homo sapiens, UniProt Q8N5J4 1-248).
T5 sequence: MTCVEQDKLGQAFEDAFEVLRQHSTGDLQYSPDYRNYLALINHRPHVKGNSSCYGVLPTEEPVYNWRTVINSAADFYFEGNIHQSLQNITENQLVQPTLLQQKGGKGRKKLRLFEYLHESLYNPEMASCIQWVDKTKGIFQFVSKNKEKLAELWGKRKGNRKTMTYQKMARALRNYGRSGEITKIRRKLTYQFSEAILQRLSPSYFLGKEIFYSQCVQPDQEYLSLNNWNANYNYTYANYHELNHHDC
The method, boiled down:
as §1

The target of the next assay is ELF4 (Homo sapiens, UniProt Q99607 1-663). A digest of the protocol:
as §1

The next assay has as its target T6, ETV2 (Homo sapiens, UniProt O00321 1-342).
T6 sequence: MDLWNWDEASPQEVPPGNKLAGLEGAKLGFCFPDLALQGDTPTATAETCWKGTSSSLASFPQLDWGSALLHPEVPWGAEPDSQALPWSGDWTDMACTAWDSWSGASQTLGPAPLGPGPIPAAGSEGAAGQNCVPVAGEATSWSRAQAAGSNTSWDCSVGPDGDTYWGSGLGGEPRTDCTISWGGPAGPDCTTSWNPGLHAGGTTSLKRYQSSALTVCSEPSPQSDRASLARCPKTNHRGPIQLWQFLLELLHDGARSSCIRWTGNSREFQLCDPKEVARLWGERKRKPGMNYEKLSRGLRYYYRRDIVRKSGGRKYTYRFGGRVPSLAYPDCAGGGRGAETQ
The method, boiled down:
as §1

The target of a further assay is T7, ELF3 (Homo sapiens, UniProt P78545 1-371).
T7 sequence: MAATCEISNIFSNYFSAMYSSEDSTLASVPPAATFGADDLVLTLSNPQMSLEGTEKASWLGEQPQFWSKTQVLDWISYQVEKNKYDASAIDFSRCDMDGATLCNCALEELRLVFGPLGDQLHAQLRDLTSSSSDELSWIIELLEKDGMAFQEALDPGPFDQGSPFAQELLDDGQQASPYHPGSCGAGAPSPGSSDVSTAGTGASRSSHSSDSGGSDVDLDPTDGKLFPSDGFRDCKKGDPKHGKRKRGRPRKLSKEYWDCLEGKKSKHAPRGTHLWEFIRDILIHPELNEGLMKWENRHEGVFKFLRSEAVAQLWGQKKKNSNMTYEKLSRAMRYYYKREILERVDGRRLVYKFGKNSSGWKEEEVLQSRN
The method, boiled down:
as §1

The next assay concerns the target ETV1 (Homo sapiens, UniProt P50549 1-477). The method, boiled down: as §1
The target of the next assay is T8, ERF (Homo sapiens, UniProt P50548 1-548).
T8 sequence: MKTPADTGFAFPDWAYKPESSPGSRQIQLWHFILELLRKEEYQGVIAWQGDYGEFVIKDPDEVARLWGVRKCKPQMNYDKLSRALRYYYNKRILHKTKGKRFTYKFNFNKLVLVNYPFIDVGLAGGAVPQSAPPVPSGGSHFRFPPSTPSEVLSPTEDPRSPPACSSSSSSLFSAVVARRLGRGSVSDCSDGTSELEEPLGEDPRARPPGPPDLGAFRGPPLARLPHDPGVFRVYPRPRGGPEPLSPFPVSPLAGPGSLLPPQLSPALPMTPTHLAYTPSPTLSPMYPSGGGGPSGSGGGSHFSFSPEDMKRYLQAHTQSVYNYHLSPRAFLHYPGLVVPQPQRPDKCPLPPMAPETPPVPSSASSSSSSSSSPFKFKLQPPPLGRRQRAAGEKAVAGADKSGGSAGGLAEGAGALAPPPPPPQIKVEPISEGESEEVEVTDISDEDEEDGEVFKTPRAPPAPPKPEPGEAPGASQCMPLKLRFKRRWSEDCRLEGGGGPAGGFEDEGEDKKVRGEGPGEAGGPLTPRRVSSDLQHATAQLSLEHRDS
The method, boiled down: as §1

The target of another assay is T9, ETV3L (Homo sapiens, UniProt Q6ZN32 1-361).
T9 sequence: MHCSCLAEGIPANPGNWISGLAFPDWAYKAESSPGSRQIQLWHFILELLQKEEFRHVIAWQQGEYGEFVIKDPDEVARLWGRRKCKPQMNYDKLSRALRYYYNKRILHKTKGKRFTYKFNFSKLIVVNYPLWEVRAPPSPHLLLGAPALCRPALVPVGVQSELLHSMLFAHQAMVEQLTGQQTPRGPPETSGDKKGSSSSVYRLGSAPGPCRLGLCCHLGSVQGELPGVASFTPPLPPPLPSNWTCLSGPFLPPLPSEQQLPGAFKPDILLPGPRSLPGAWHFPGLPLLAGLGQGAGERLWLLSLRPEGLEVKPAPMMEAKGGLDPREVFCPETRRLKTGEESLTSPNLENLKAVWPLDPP
A digest of the protocol: as §1

In the next assay the target is T10, ETS2 (Homo sapiens, UniProt P15036 1-469).
T10 sequence: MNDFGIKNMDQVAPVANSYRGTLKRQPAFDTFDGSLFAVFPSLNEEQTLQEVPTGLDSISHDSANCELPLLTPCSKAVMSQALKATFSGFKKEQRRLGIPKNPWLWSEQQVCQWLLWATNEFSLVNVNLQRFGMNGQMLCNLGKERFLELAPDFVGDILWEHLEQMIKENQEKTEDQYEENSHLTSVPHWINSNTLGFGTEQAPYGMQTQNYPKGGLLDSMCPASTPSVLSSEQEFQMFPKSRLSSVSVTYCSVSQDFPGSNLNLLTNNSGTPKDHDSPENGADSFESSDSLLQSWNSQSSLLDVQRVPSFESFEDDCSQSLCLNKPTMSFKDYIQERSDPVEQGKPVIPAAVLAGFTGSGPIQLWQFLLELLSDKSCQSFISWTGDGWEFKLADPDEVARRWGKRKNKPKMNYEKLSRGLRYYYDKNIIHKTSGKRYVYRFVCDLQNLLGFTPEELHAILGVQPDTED
The method, boiled down: as §1

Another assay concerns the target T11, ETV7 (Homo sapiens, UniProt Q9Y603 1-341).
T11 sequence: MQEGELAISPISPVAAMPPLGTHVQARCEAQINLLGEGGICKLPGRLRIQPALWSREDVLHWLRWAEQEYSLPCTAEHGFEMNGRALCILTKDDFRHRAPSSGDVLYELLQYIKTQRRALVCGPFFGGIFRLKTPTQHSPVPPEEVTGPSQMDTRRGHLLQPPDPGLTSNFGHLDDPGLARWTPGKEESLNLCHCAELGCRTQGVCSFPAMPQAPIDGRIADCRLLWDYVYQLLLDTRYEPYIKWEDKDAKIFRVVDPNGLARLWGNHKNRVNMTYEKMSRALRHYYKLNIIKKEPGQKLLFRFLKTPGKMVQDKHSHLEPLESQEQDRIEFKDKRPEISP
A digest of the protocol:
as §1

In the next assay the target is T12, ETV3 (Homo sapiens, UniProt P41162-2 1-143).
T12 sequence: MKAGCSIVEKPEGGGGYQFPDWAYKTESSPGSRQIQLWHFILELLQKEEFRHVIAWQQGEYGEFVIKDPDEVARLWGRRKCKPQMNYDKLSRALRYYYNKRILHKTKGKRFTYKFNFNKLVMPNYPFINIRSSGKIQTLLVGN
The method, boiled down: as §1

The target in another assay is ETV6 (Homo sapiens, UniProt P41212 1-452). The method, boiled down: as §1
Sequence of ETV6 (P41212 whole entry): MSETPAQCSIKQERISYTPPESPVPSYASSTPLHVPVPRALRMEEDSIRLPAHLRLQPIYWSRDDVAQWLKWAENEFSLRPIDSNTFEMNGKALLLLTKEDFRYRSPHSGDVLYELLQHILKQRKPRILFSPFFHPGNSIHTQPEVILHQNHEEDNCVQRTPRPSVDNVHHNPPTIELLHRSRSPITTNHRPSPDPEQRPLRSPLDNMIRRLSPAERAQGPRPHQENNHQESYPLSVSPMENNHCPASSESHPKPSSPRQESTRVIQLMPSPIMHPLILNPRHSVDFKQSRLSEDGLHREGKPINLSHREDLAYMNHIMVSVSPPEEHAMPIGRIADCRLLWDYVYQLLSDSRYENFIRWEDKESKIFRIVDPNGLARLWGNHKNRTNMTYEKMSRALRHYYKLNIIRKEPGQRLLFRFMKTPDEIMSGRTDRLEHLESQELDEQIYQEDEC

Sequence of SPIB (Q01892 whole entry): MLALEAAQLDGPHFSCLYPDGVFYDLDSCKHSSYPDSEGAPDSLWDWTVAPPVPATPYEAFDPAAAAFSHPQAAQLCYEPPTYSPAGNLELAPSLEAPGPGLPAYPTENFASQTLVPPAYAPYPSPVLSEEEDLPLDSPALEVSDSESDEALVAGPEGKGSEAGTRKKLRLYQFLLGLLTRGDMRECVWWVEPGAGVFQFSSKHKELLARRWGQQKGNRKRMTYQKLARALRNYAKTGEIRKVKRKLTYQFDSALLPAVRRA
Sequence of ETV1 (P50549 whole entry): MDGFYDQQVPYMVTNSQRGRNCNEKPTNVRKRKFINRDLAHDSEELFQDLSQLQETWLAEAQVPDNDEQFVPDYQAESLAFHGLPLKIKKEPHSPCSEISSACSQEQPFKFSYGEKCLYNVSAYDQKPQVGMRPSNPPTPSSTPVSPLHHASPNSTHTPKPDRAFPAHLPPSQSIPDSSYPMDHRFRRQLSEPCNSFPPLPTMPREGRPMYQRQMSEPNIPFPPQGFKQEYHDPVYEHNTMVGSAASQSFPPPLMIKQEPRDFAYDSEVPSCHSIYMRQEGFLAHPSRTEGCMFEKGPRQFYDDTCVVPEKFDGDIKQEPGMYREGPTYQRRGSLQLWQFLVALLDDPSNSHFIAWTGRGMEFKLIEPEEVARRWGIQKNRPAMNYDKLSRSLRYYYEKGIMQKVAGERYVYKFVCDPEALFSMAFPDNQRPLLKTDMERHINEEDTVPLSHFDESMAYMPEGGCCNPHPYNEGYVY
Sequence of ELF1 (P32519 whole entry): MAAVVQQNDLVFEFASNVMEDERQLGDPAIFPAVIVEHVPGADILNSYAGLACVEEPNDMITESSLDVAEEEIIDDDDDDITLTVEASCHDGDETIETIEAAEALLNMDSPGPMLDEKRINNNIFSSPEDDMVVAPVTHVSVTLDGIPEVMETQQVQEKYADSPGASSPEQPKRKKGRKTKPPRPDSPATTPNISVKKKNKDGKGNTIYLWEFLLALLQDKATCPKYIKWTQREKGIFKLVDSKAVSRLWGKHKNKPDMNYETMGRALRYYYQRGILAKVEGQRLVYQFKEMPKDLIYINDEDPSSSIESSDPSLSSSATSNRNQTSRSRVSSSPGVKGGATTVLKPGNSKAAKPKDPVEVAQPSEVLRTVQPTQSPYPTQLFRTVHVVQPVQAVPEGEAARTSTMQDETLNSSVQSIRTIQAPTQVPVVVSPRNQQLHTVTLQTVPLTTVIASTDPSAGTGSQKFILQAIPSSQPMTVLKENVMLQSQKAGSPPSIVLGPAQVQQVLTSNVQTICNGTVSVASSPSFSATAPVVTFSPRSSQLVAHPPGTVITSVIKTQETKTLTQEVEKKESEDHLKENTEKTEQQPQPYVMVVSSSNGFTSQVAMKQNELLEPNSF
Sequence of ELF4 (Q99607 whole entry): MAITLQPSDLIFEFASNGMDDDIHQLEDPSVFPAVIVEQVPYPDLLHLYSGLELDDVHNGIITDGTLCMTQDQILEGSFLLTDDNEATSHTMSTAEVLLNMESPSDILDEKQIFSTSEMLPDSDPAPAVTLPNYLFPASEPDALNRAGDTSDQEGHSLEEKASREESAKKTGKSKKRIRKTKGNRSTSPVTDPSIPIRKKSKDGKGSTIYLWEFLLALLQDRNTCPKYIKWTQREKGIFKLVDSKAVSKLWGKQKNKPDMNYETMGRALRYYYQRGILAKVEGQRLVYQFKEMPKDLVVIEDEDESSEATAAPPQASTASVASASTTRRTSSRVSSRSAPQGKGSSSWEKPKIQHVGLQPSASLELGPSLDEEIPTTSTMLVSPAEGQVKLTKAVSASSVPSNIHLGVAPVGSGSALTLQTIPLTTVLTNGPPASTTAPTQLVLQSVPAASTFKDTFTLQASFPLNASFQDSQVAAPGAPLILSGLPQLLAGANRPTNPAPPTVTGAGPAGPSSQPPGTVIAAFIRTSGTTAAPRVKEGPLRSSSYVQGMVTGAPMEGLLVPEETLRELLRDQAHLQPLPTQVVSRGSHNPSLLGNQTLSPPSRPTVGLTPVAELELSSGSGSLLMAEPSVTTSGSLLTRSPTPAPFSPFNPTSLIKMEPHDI

On to TGATTG, for which the binding signal with FLI1 was 1.16 fold enrichment (6-mer frequency, TF over GST control); with ELK1 it was 1.16 fold enrichment (6-mer frequency, TF over GST control); with ERG, 1.08 fold enrichment (6-mer frequency, TF over GST control); with ELF1, 1.06 fold enrichment (6-mer frequency, TF over GST control); in the assay with SPI1, 1.04 fold enrichment (6-mer frequency, TF over GST control); with SPIB, 1.09 fold enrichment (6-mer frequency, TF over GST control). Further, the binding signal in the assay with ELK3 is 1.11 fold enrichment (6-mer frequency, TF over GST control); in the assay with SPIC, 1.05 fold enrichment (6-mer frequency, TF over GST control); in the assay with ELF4, 1.02 fold enrichment (6-mer frequency, TF over GST control); with ETV2 it was 1.06 fold enrichment (6-mer frequency, TF over GST control); with ELF3, 1.05 fold enrichment (6-mer frequency, TF over GST control); in the assay with ETV1, 1.1 fold enrichment (6-mer frequency, TF over GST control). For the same sequence, the binding signal was 1.13 fold enrichment (6-mer frequency, TF over GST control) with ERF; 1.09 fold enrichment (6-mer frequency, TF over GST control) in the assay with ETV3L; 1.01 fold enrichment (6-mer frequency, TF over GST control) with ETS2; 1.05 fold enrichment (6-mer frequency, TF over GST control) with ETV7; 1.05 fold enrichment (6-mer frequency, TF over GST control) with ETV3; 1.04 fold enrichment (6-mer frequency, TF over GST control) with ETV6.
